The values below come from PubChem BioAssay (Tox21).

A short description of experiment [1]: Nuclear factor erythroid 2-related factor 2/antioxidant responsive element (Nrf2/ARE) small molecule agonists: qHTS cell viability counter screen in human keratinocytes (AID 1919968; active = well fitted curve in the direction sought with a large enough effect in the repeat runs; an effect the other way counts as inactive or inconclusive; also: nearly all actives have a fitted effect of over 55% in size; also: potency is read from the fitted curve at half-maximal effect). An outline of the steps:
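Measured as CellTiter-Fluor fluorescence, this readout tracks cytotoxicity in the same wells as the ARE-luciferase screen. HaCaT reporter cells (1,500/well) received compounds after a 5 h pre-incubation and were exposed for 23 h.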
Background: qHTS replaces the single test concentration by a dilution series.

Experiment [2] addresses Gonadotropin-releasing hormone receptor (Homo sapiens) (UniProt P30968). Kind of experiment: Human gonadotropin-releasing hormone receptor (GnRHR) small molecule agonists, calcium flux assay in GnRHR-HEK293 cells (AID 1920063). Also: nearly all actives have a fitted effect of over 35% in size. Summed up: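 Fluorescence kinetics (480 nm excitation, 540 nm emission; 3 min, 1 s steps) report calcium mobilisation in human GnRHR-HEK293 cells in agonist mode. Dye incubation: 1 h, 37 C.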
Background: A change in cytosolic calcium serves as a functional read-out for many receptors and channels.

Experiment [3] has as its target KiSS-1 receptor (Homo sapiens) (UniProt Q969F8). Description: Human kisspeptin (KISS1R) small molecule agonists, calcium flux assay in KISS1R-HEK293 cells (AID 1920064; active = well fitted curve in the direction sought with a large enough effect in the repeat runs; an effect the other way counts as inactive or inconclusive). An outline of the steps: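 Measures KISS1R agonism through calcium-sensitive dye fluorescence in stably transfected HEK293 cells, read for 3 min after pin-tool compound delivery; 15-point titrations in triplicate.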

The nature of experiment [4]: G protein-coupled receptor (GPCR) small molecule agonists, calcium flux assay: HEK293 wild type cell line counter screen (AID 1920065). Summed up:
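Readout: fluorescence at 480 nm excitation/540 nm emission, sampled at 1 s intervals for 3 min. Cells had been cultured 18 h, then dye-loaded 1 h at 37 C before compound or ATP addition.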

A short description of experiment [5]: p53 small molecule agonists, cell-based qHTS assay with human liver microsomes (AID 1963577).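 Also: p53 response element beta-lactamase reporter cells with liver microsomes plus NADPH.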 An outline of the steps:
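Metabolically competent format: test substances, human liver microsomes and NADPH (both 0.5 mg/mL final) incubated with p53RE-bla cells 16 h at 37 C. Beta-lactamase reporter signal then quantified by fluorescence.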

The nature of experiment [6]: p53 small molecule agonists, cell-based qHTS assay with rat liver microsomes (AID 1963578). An outline of the steps: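 Each plate received p53RE-bla cells, then compound, then rat liver microsomes and NADPH (both 0.5 mg/mL final). Plates were held 16 h at 37 C, and beta-lactamase activity was detected with LiveBLAzer over 2 h.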
Experiment [7] is described as follows: p53 small molecule agonists, cell-based qHTS assay with human liver microsomes: qHTS cell viability counter screen (AID 1963579). Also: nearly all actives have a fitted effect of over 45% in size. Summed up: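 Tox21 library compounds, delivered from DMSO stocks, were tested on p53RE-bla cells together with 0.5 mg/mL human liver microsomes and 0.5 mg/mL NADPH (final) over 16 h at 37 C; CellTiter-Glo luminescence served as the cytotoxicity measure.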

Experiment [8] is described as follows: p53 small molecule agonists, cell-based qHTS assay with rat liver microsomes: qHTS cell viability counter screen (AID 1963580). Also: nearly all actives have a fitted effect of over 45% in size. An outline of the steps: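 p53RE-bla HCT-116 cells (4,000/well) rested 5 h at 37 C, then given Tox21 compounds in DMSO with rat liver microsomes (0.5 mg/mL final) plus NADPH (0.5 mg/mL final) for 16 h at 37 C. Viability read by CellTiter-Glo luminescence after 30 min at room temperature.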

A short description of experiment [9]: p53 small molecule agonists, cell-based qHTS assay: qHTS cell viability counter screen (AID 1963581). Also: nearly all actives have a fitted effect of over 45% in size. Summed up:
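In the same plates used for the p53 bla reporter, HCT-116 cells given compounds for 16 h at 37 C received CellTiter-Glo; luminescence was recorded 30 min later at room temperature.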

Experiment [10] can be described thus: p53 small molecule agonists, cell-based qHTS assay (AID 1963582; active = well fitted activation curve with a large enough effect in the signal ratio in the repeat runs, not every such curve was filed as active; the % refers to the signal ratio). Summed up:
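Compounds are pin-transferred in DMSO onto p53RE-bla cells and incubated 16 h at 37 C. The B/G FRET beta-lactamase substrate is then applied for 2 h at RT and fluorescence recorded.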

The target in experiment [11] is 5-hydroxytryptamine receptor 2A (Homo sapiens) (UniProt P28223). Description: 5-hydroxytryptamine receptor 2A (HTR2A) small molecule antagonists, cell-based qHTS assay (AID 1963586). Also: nearly all actives have a fitted effect of over 45% in size. Also: potency is read from the fitted curve at half-maximal effect. Summed up: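 Antagonist-mode intracellular calcium assay: DOI (4 nM) added after 5 min compound pre-incubation at room temperature to dye-loaded HTR2A-CHO cells. Fluorescence followed for 3 min, sampled every second.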

Experiment [12] shares this target. Kind of experiment: 5-hydroxytryptamine receptor 2A (HTR2A) small molecule agonists, cell-based qHTS assay (AID 1963587). Also: nearly all actives have a fitted effect of over 30% in size. Also: potency is read from the fitted curve at half-maximal effect. An outline of the steps:
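HTR2A-CHO cells, plated 18 h at 37 C/5% CO2, dye-loaded 1 h at 37 C; compounds in DMSO added by pin tool (agonist mode). Intracellular calcium flux read as kinetic fluorescence on FDSS over 2 min at 1 s intervals.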

Experiment [13] concerns the target Muscarinic acetylcholine receptor M1 (Homo sapiens) (UniProt P11229). Kind of experiment: Cholinergic receptor muscarinic 1 (CHRM1) small molecule antagonists, cell-based qHTS assay (AID 1963588). Also: nearly all actives have a fitted effect of over 40% in size. Also: potency is read from the fitted curve at half-maximal effect. An outline of the steps: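 CHRM1-CHO calcium-flux assay, antagonist mode. Cells were seeded 18 h, dye-loaded 1 h at 37 C and given compound for 5 min at RT, then acetylcholine was added at 50nM. FDSS fluorescence was read 3 min; 15 concentrations, three runs.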

For experiment [14], the target named is Beta-2 adrenergic receptor (Homo sapiens) (UniProt P07550). Description: Adrenergic beta2 receptor (ADRB2) small molecule antagonists, cell-based qHTS assay (AID 1963592). Also: series mostly up to about 92 µM; nearly all actives have a fitted effect of over 50% in size. Summed up: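 Cells (CHO, stable ADRB2 overexpression) incubated 18-20hr at 37C; compounds added from DMSO; agonist mix (1nM isoproterenol, 100uM IBMX, 25uM Ro-20-1724) added; 0.5hr RT; d2-cAMP and anti-cAMP-cryptate added; 1hr RT; 665/615 nm read.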

The target in experiment [15] is D(2) dopamine receptor (Homo sapiens) (UniProt P14416). Kind of experiment: Dopamine D2 receptor (DRD2) small molecule agonists, cell-based qHTS assay (AID 1963594). Also: nearly all actives have a fitted effect of over 35% in size. An outline of the steps: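 HEK293 cells stably expressing DRD2 were cultured 24 h at 37 C, then given Ro20-1724 (0.1 mM final) and compounds for 10 min at room temperature. NKH477 (200nM) was then added for 30 min. cAMP was read by HTRF.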

The target is the same in experiment [16]. Kind of experiment: Dopamine D2 receptor (DRD2) small molecule antagonists, cell-based qHTS assay (AID 1963595; active = well fitted inhibition curve with a large enough effect in the signal ratio in the repeat runs, with a control signal flat; the % refers to the signal ratio). An outline of the steps:
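Human DRD2 antagonist qHTS measuring cAMP by HTRF. The cells are exposed to compound for 10 min, then to NKH477 (200 nM) and quinpirole (12 nM) for 30 min at RT, with Ro20-1724 (0.1 mM) present throughout.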

The target in experiment [17] is Muscarinic acetylcholine receptor M1 (Homo sapiens) (UniProt P11229). Description: Cholinergic receptor muscarinic 1 (CHRM1) small molecule agonists, cell-based qHTS assay (AID 1963589). Also: nearly all actives have a fitted effect of over 35% in size. Summed up:
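Each compound was tested at 15 concentrations across three independent runs on dye-loaded CHO cells stably expressing human CHRM1, reading intracellular calcium fluorescence kinetically at 1 sec intervals.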

A short description of experiment [18]: cAMP Responsive Elements (CRE) small molecule antagonists, cell-based qHTS assay (AID 1963591; active = well fitted inhibition curve with a large enough effect in the signal ratio in the repeat runs, not every such curve was filed as active; the % refers to the signal ratio). An outline of the steps: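 Inhibition of NKH477-driven (0.25 uM final) CRE-beta-lactamase signal in HEK293T cells, 3 h compound exposure at 37 °C, detected by FRET substrate fluorescence.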
Experiment [19] has as its target Beta-2 adrenergic receptor (Homo sapiens) (UniProt P07550). Kind of experiment: Adrenergic beta2 receptor (ADRB2) small molecule agonists, cell-based qHTS assay (AID 1963593).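 Also: CHO cells stably overexpressing human ADRB2.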 An outline of the steps:
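CHO cells stably over-expressing ADRB2 were plated overnight at 37C, then dosed with compounds plus a stimulation mix containing 100uM IBMX and 25uM Ro-20-1724 for 0.5hr at room temperature. cAMP was measured by HTRF competition, 1hr.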

The nature of experiment [20]: cAMP Responsive Elements (CRE) small molecule agonists, cell-based qHTS assay (AID 1963590). An outline of the steps:
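Cell line: CRE-bla HEK 293T; medium DMEM/10% dialyzed FBS/0.1 mM NEAA/1 mM pyruvate/25 mM HEPES; 3 h compound exposure; beta-lactamase FRET readout after 2 h substrate loading at RT.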

Records with an inconclusive call do not appear. Activity calls are given as the source filed them. Unless noted, calls follow the shape of the full dose curve.

D(2) dopamine receptor (Homo sapiens), sequence (P14416 whole entry, looked up): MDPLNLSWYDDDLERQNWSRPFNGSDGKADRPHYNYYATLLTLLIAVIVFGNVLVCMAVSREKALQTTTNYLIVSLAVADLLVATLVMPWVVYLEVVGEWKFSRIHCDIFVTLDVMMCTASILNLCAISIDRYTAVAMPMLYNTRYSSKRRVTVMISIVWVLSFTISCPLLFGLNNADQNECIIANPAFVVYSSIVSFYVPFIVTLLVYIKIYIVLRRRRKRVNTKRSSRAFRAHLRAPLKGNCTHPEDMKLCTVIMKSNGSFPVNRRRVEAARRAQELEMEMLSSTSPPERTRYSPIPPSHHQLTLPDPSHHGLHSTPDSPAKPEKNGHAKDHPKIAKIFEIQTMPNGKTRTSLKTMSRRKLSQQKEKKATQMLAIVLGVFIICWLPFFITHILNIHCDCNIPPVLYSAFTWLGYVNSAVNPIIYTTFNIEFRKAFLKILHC
KiSS-1 receptor (Homo sapiens), sequence (Q969F8 whole entry, looked up): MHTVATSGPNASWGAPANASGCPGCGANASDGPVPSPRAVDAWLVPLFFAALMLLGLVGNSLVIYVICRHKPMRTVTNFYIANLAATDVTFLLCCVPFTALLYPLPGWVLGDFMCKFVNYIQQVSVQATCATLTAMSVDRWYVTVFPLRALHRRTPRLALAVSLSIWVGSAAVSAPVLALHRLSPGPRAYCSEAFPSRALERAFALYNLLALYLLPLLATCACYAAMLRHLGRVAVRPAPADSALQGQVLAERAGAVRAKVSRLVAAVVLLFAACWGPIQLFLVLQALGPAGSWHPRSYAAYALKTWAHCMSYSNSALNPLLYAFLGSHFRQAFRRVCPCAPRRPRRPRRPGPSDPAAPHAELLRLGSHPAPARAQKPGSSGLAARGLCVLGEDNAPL
Muscarinic acetylcholine receptor M1 (Homo sapiens), sequence (P11229 whole entry, looked up): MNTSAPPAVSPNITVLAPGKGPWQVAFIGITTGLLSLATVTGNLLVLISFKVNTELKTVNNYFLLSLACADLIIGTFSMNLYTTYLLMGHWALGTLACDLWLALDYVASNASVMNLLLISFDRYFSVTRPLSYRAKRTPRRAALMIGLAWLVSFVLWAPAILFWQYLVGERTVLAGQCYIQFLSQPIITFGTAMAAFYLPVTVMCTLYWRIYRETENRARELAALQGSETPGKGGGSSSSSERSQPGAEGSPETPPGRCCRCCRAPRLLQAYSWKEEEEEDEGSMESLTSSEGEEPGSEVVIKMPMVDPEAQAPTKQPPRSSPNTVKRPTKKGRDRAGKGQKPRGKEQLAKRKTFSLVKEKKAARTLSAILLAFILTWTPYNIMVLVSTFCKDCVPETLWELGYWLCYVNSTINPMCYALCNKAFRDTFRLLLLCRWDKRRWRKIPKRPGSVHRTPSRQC
5-hydroxytryptamine receptor 2A (Homo sapiens), sequence (P28223 whole entry, looked up): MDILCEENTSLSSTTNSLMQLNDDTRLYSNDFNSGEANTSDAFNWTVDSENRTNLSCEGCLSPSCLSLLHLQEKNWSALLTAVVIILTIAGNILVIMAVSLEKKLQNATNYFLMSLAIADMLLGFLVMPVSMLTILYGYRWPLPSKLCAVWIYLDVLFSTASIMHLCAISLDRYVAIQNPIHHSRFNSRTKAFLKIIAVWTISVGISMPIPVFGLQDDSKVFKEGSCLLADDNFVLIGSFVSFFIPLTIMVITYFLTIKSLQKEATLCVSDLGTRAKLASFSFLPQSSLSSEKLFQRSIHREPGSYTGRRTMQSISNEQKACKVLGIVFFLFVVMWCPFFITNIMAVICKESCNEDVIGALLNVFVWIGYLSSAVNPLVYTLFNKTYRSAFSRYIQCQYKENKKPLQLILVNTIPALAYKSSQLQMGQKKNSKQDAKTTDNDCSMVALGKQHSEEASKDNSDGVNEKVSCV
Gonadotropin-releasing hormone receptor (Homo sapiens), sequence (P30968 whole entry, looked up): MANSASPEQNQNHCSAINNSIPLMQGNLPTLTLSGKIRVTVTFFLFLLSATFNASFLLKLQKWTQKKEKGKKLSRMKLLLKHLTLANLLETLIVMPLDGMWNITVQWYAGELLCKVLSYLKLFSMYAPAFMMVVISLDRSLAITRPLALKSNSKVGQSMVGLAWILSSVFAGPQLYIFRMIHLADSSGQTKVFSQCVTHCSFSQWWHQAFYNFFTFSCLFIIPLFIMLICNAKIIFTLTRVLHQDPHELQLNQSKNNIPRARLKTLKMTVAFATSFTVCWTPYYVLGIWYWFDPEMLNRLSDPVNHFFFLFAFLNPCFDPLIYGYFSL
Beta-2 adrenergic receptor (Homo sapiens), sequence (P07550 whole entry, looked up): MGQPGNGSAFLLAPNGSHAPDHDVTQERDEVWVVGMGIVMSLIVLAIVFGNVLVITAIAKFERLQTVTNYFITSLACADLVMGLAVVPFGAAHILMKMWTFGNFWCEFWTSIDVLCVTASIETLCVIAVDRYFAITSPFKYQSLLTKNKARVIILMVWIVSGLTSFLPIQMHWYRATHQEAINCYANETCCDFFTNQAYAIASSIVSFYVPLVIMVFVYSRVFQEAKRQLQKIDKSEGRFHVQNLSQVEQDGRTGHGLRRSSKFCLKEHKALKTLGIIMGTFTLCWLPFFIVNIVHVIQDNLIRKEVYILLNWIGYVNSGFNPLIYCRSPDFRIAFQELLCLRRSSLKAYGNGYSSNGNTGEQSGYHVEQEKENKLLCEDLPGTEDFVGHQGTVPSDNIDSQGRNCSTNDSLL

`NC1(c2ccc(-c3nc4ccn5c(=O)[nH]nc5c4cc3-c3ccccc3)cc2)CCC1`: the values for the Potency in [1], in [12] and in experiment [13] were 29.8 µM (active), 26.8 µM (active) and 2.9 µM (active), respectively. The Potency entry in experiment [2], in [3], in experiment [4], in experiment [5], in [6] and in experiment [7] was “inactive” in each case. For the same molecule, the Potency result in experiment [8], in experiment [9], in [10], in experiment [11], in experiment [14] and in experiment [15] was “inactive” each time. For the same molecule, the Potency result in [16] is “inactive”.

Regarding `Nc1ccccn1`, the Potency entry in experiment [1], in experiment [2], in experiment [3], in [4], in [5] and in [6] was “inactive” throughout. The Potency result in [7], in experiment [8], in experiment [9], in experiment [10], in experiment [12] and in experiment [13] was “inactive” in each case. In addition, the Potency result in experiment [17], in experiment [14], in [15] and in [16] was “inactive” each time. Moreover, the Potency in experiment [11] was 0.0318 µM (active).

With `CCCCC(CC)COCCCN` (configuration not stated), the Potency result in experiment [1], in [2], in experiment [3], in experiment [4], in experiment [5] and in experiment [6] was “inactive” throughout. Moreover, the Potency entry in [7], in [8], in experiment [9], in [10], in [11] and in experiment [13] was “inactive” each time. The Potency entry in experiment [17], in experiment [18], in experiment [19], in experiment [15] and in experiment [16] was “inactive” in each case. Further, the Potency in experiment [12] was 17.2 µM (active).

Consider `CC(C)NC(=O)c1ccc(C=O)cc1`, for which the Potency result in [1], in [2], in experiment [3], in [4], in [5] and in experiment [6] was “inactive” each time. For the same molecule, the Potency entry in experiment [7], in experiment [8], in [9], in [10], in experiment [11] and in [12] was “inactive” in each case. Besides, the Potency result in experiment [13], in experiment [17], in [18], in experiment [14] and in [16] was “inactive” each time.

On to `O=C(Oc1ccccc1)Oc1ccccc1`, for which the Potency entry in experiment [1], in experiment [2], in experiment [3], in experiment [4], in experiment [5] and in experiment [6] was “inactive” in each case. In addition, the Potency result in [7], in [8], in experiment [9], in experiment [10], in [12] and in experiment [13] was “inactive” each time. Further, the Potency entry in experiment [17], in [20], in experiment [14], in experiment [15] and in [16] was “inactive” each time.

Consider `CN(C)c1ccc(C=O)cc1`, for which the Potency result in [1], in experiment [2], in experiment [3], in experiment [4], in [5] and in experiment [6] was “inactive” each time. For the same molecule, the Potency result in [7], in [8], in [9], in [10], in experiment [12] and in experiment [13] was “inactive” each time. In addition, the Potency result in experiment [17], in [20], in experiment [18], in experiment [14], in experiment [19] and in experiment [15] was “inactive” in each case. In addition, the Potency entry in experiment [16] is “inactive”.

For the molecule `CCO/C=C1\N=C(c2ccccc2)OC1=O`, the Potency result in experiment [1], in [2], in [3], in [4], in experiment [5] and in [6] was “inactive” throughout. The Potency entry in [7], in [8], in experiment [9], in experiment [10], in experiment [11] and in [12] was “inactive” throughout. Further, the Potency entry in experiment [13], in experiment [17], in experiment [18], in experiment [14], in experiment [15] and in [16] was “inactive” throughout.
